Assay results reported in PubChem BioAssay AID720708 (National Center for Advancing Translational Sciences (NCATS), 2013).
The whole screen tested about 360,000 compounds, of which about 660 (0.18%) were called active. About 2% were inconclusive and are not listed. Calls come from the whole dose curve; as a rule, active = well fitted inhibition curve with a large enough effect; inconclusive = small, poorly fitted or top-dose-only effect; inactive = no such curve, though single readings can be large or run the other way. The entries come from a sample that favours actives as a whole. Entries that show only a call come without a potency.

Each compound was assayed against Rap guanine nucleotide exchange factor 4 (Homo sapiens) (UniProt Q8WZA2) (assay: qHTS for Antagonist of cAMP-regulated guanine nucleotide exchange factor 2 (EPAC2): primary screen). Details: EPAC2 GEF exchange of Rap1B-BODIPY-GDP, fluorescence; series mostly up to 114 µM.
Note: nearly all actives have a fitted effect of over 45% in size.
Potency is the fitted concentration of half-maximal effect.

Rap guanine nucleotide exchange factor 4 (Homo sapiens), sequence (Q8WZA2 whole entry, looked up): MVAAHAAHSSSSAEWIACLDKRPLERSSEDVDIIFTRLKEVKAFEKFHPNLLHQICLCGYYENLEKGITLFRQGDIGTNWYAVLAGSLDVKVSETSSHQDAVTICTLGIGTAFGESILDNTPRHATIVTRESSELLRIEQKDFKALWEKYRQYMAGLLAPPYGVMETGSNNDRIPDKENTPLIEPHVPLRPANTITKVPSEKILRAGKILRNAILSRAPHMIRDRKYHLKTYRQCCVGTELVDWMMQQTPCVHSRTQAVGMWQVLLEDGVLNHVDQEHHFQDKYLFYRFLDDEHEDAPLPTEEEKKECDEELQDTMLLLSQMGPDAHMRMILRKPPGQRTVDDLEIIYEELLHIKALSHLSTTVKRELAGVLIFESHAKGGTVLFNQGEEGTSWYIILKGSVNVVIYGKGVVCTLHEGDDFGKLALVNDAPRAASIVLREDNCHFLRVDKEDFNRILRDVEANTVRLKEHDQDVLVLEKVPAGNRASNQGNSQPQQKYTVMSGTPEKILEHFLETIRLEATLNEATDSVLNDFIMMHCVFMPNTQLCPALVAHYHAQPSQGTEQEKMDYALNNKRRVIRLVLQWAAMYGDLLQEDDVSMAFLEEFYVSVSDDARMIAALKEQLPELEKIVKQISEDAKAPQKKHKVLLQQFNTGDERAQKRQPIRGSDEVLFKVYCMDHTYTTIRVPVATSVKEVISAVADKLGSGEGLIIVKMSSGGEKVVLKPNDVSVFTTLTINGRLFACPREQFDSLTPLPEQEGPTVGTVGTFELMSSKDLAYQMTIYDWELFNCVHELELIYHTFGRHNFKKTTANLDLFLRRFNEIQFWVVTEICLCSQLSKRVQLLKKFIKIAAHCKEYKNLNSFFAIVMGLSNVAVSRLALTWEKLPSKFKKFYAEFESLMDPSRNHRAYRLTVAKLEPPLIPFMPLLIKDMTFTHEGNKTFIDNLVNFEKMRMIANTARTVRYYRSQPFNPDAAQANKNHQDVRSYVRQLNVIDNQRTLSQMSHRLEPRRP

| Structure (SMILES) | Potency |
| --- | --- |
| CCCCOCCCNC(=O)C[C@@H]1C[C@@]2(C(=O)OCC)CCCC=C2N(CCC2=CCCCC2)C1=O | inactive |
| COCCn1nnnc1CN1CCC(NC(=O)Nc2cccc(OC)c2)CC1 | inactive |
| Cc1cc(C(=O)CC#N)c(C)n1-c1c(C)n(C)n(-c2ccccc2)c1=O | inactive |
| O=c1cccc(-c2ccc(Br)cc2)o1 | inactive |
| CCCNC(=O)C1(C)CCN1C(=O)C1(c2ccccc2)CC1 (centres undefined) | inactive |
| Cc1ccc2cccc([N+](=O)[O-])c2n1 | inactive |
| CCO/C([O-])=N/c1c[n+](N2CCOCC2)no1 | inactive |
| Cn1ccc(=Nc2ccc(NC(=O)c3ccc(N=c4ccn(C)c5ccc([N+](=O)[O-])cc45)cc3)cc2)cc1 | 22.4 µM (active) |
| COc1ccccc1C(CNC(=O)c1ccc(C)c(S(=O)(=O)N2CCCCC2)c1)N(C)C (centres undefined) | inactive |
| COC(=O)C[C@@H]1C=C[C@@H](NS(=O)(=O)c2cccc(OC)c2)[C@@H](CO)O1 | inactive |
| S=C(Nc1ccc2c(c1)OCO2)N1CCCC1 | inactive |
| N#Cc1c(-c2ccccc2)nc(SCc2cccc(C(F)(F)F)c2)[nH]c1=O | 39.8 µM (active) |
| COc1ccccc1C1CC(=O)n2c(nc(-c3ccccc3)c2-c2ccccc2)S1 (centres undefined) | inactive |
| FC(F)(F)c1cccc(-c2nc3ccccc3n2C(c2ccccc2)c2nc3ccccc3[nH]2)c1 (centres undefined) | inactive |
| O=c1[nH]c(SCc2cccc(F)c2)nc2ccccc12 | inactive |
| COc1cc(OC)cc(C(=O)Nc2nnc(SCC(=O)NCC3CCCO3)s2)c1 (centres undefined) | inactive |
| CCc1ccc(Oc2nc([N+](=O)[O-])nn2C)cc1 | inactive |
| COc1ccccc1NC(=O)CCSc1nnc(-c2ccc(O)cc2)o1 | inactive |
| Cc1cc(C)cc(NC(=O)NC2CCN(CC(=O)Nc3cccc(Cl)c3C)CC2)c1 | inactive |
| N#C[C@]1(S(=O)(=O)c2ccccc2)C[C@@H]2ON=C(c3cccc(Br)c3)[C@@H]2C1 | inactive |
| COc1ccc(C(=O)c2c(C)oc3cc([N+](=O)[O-])c(O)c([N+](=O)[O-])c23)cc1 | inactive |
| COc1ccc(C(C)NC(=O)C23CC4CC(CC(C4)C2)C3)cc1 (centres undefined) | inactive |
| O=C1N[C@H](Cc2ccccc2)C(=O)N[C@H]1Cc1cn(S(=O)(=O)c2ccccc2)c2ccccc12 | inactive |

| Structure (SMILES) | Potency |
| --- | --- |
| COc1ccc(C(O)C(O)(C(=O)OC(C)C)c2ccc(C)cc2)cc1 (centres undefined) | inactive |
| CCN1CC=C2C(C#N)=C(N)C(C#N)(C#N)[C@H](c3ccoc3)[C@H]2C1 | inactive |
| C[C@@H]1CN([C@@H](C)CO)S(=O)(=O)c2ccc(C#Cc3cccc(F)c3)cc2O[C@H]1CN(C)S(=O)(=O)c1cn(C)cn1 | inactive |
| C#CCOCCOCCOCCNc1nc(N2CCN(C(=O)[C@H](CO)n3cc([C@@H](N)C(C)C)nn3)CC2)nc(N2CCN(C(=O)[C@H](CCC(=O)O)n3cc([C@@H](N)[C@H](C)CC)nn3)CC2)n1 | inactive |
| CC(=O)NCCC(=O)Nc1nc(C)c(Cc2ccc3c(c2)OCO3)s1 | inactive |
| CCc1c(-c2ccc(F)cc2)ncn1Cc1cccc(-c2ccccc2)c1 | inactive |
| CC(C)OC(=O)Cn1nc(C(F)(F)F)c2c1CCCC2 | inactive |
| CN(C(=O)CSc1nnc(N)s1)c1c(N)n(Cc2ccccc2)c(=O)[nH]c1=O | inactive |
| O=[N+]([O-])c1ccccc1Nc1ccc(O)cc1 | inactive |
| CC1CCCC(NC(=O)CN2CCN(Cc3ccc(Cl)cc3)C2=O)C1C (centres undefined) | inactive |
| COc1ccc(NC(=O)C(C)N2c3cccc4cccc(c34)S2(=O)=O)c(OC)c1 (centres undefined) | inactive |
| CSc1ncccc1C(=O)OCc1ccc(Br)cc1 | inactive |
| CCOc1ccccc1Oc1cn[nH]c1-c1ccc(OC)cc1O | inactive |
| Nc1nc(SCC(=O)NN(c2ccccc2)c2ccccc2)n[nH]1 | inactive |
| CCOC(=O)N1CCN(C(=O)CSc2nc(C)nc3c2c(=O)n(C)c(=O)n3C)CC1 | inactive |
| COC(=O)[C@@]12C[C@@H](CC(=O)N3CCC(c4ccccc4)CC3)C(=O)N(Cc3ccccc3)C1=CCC(C)(C)C2 | inactive |
| C#CCOCCOCCOCCNc1nc(N2CCN(C(=O)[C@H](CCCCN)n3cc([C@@H](N)C(C)CC)nn3)CC2)nc(N2CCN(C(=O)[C@H](Cc3ccc(O)cc3)n3cc([C@@H](N)C(C)CC)nn3)CC2)n1 (some centres undefined) | inactive |
| Cc1ccc2nc(NC(=O)CSc3nc(=O)n(CCCN(C)C)c4c3CCC4)sc2c1 | 79.4 µM (active) |
| CC(C)Nc1ccc(-n2nc3ccccc3[n+]2[O-])cc1 | inactive |
| CCCCCNC(=O)C(c1ccc(OC)cc1)n1c(=O)c(-c2ccccc2)nc2ccccc21 (centres undefined) | inactive |
| O=c1[nH]cnc(O)c1C(c1ccc(F)cc1)c1c(O)nc[nH]c1=O | inactive |
| COc1cc(C(=O)NC2CCN(C)CC2)ccc1Nc1ncc2c(n1)N(C1CCC(O)CC1)CCC(=O)N2C (centres undefined) | inactive |
| CC1(C(=O)Nc2ccc3c(c2)OCCO3)CN(S(C)(=O)=O)CC(=O)N1Cc1cccc(F)c1 (centres undefined) | inactive |

| Structure (SMILES) | Potency |
| --- | --- |
| COC(=O)[C@]12CCCCC=C1N(Cc1ccccc1)C(=O)[C@H](CC(=O)NCc1ccc(C)o1)C2 | inactive |
| O=C(COC(=O)c1cccc(Cl)c1Cl)NC1CCCCCC1 | inactive |
| C/C(=N\N(C)C)c1ccc(OCCOc2ccc([N+](=O)[O-])cc2)cc1 | inactive |
| COC(=O)c1ccccc1OCC(=O)N1CCN(c2ccc(Cl)cc2)CC1 | inactive |
| C#CCOCCOCCOCCNc1nc(N2CCN(C(=O)CCCCCCCCCCNC(=O)[C@H](CCCCN)n3cc(C)nn3)CC2)nc(N2CCN(C(=O)CCCCCCCCCCNC(=O)[C@H](CO)n3cc(CCCSC)nn3)CC2)n1 | 50.1 µM (active) |
| CCOC(=O)C1C(C)C(C(C)(C)C)N(S(=O)(=O)c2ccc(C)cc2)C1c1ccccc1 (centres undefined) | inactive |
| Cc1cc(NC(=O)Cn2nc(C(F)(F)F)c3c2CCCC3)no1 | inactive |
| CCOC(=O)[C@]12CCCC=C1N(Cc1ccc(Cl)cc1Cl)C(=O)[C@H](CC(=O)N1CCCCC1)C2 | inactive |
| COc1ccc(-c2c(C(C)=O)c(C)nc3sc4c(=O)n(-c5ccc(C)cc5)nnc4c23)cc1 | inactive |
| C#CCOCCOCCOCCNc1nc(N2CCN(C(=O)C([C@@H](C)CC)n3cc(C(N)COC(=O)C(F)(F)F)nn3)CC2)nc(N2CCN(C(=O)[C@H](CCCCN)n3cc(C(N)CC(C)C)nn3)CC2)n1 (some centres undefined) | inactive |
| O=C(COc1nc2ccccc2nc1N1CCOCC1)NCC(F)(F)F | inactive |
| O=C(Cn1cc(C(=O)C2CC2)c2ccccc21)Nc1ccccc1Cl | inactive |
| Oc1c(Cl)cc(Cl)c(Cl)c1Cc1c(O)c(Cl)cc(Cl)c1Cl | 31.6 µM (active) |
| C#CCOCCOCCOCCNc1nc(N2CCN(C(=O)C([C@@H](C)O)n3cc([C@@H](N)CCCCN)nn3)CC2)nc(N2CCN(C(=O)[C@H](CCCCN)n3cc(CN)nn3)CC2)n1 (some centres undefined) | inactive |
| CCOc1ccc(S(=O)(=O)N2CCC(C(=O)NCc3ccccn3)CC2)cc1Cl | inactive |
| Cc1ncc(CO)c(/C=N/NC(=O)c2cccc(S(=O)(=O)N3CCCC3)c2)c1O | inactive |
| COc1ccc(C(CCN(Cc2ccc(OC)c(OC)c2)C(=O)CCl)c2ccccc2)cc1 (centres undefined) | inactive |
| Cc1ccc(C(C(=O)NC2CCCCC2)N(C(=O)c2csnn2)C2CC2)o1 (centres undefined) | inactive |
| COC(=O)[C@@]12C[C@@H](CC(=O)N3CCCCC3)C(=O)N(Cc3ccc4c(c3)OCO4)C1=CCC(C)(C)C2 | inactive |
| CCOC(=O)c1cc(S(=O)(=O)NCCc2ccc(OC)c(OC)c2)cn1C | inactive |
| O=C(c1cccc(S(=O)(=O)N2CCCC2)c1)N(Cc1ccco1)C1CCS(=O)(=O)C1 (centres undefined) | inactive |
| COc1ccc(CN2C(=O)C(CC(=O)NCCCCc3ccccc3)CC(C(=O)N3CCOCC3)=C2C)cc1 (centres undefined) | inactive |
| Brc1ccc2c(c1)[C@H]1OCC[C@H]1[C@@H](c1cccs1)N2 | inactive |
